The panel holds about 79,000 compounds, 15% with a hit somewhere; the sample as a whole holds those more often. Active and inactive are the calls of the source. Rule as the data show it: active = growth inhibition above about 70%; inactive = the rest. Where a SMILES comes first, the peptide text is derived from it.
Experiment: NCI Yeast Anticancer Drug Screen. Data for the cln2 rad14 strain (AID 165);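 also: 0% = growth equal to vehicle treated cultures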
Conditions: S. cerevisiae cln2 rad14 strain, at 50.0 µM, hits give high values
Summary of the method: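 Yeast strain cln2 rad14, bearing defects in cell cycle control and DNA repair, serves as the test system; values reflect growth inhibition compared with vehicle.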
For `CCOC1=C/C(=N\NC(N)=O)CCC1`, the growth inhibition was 27.8% (inactive).
For `CCSc1cccc(C(=O)O)c1`, the growth inhibition was -27.8% (inactive).
In the case of `NC(=O)N/N=C1\CCCC(OC(=O)c2ccccc2)CC1` (stereo unspecified), the growth inhibition is reported as -20.1% (inactive).
In the case of `CS(=O)(=O)OC1COCOC1C1OCOCC1OS(C)(=O)=O` (stereo unspecified), the growth inhibition is reported as -10.4% (inactive).
For `CCCCCCCCCCCCCCCC/C(C(=O)OC)=C(/O)C(=O)OCC`, the growth inhibition was -67% (inactive).
In the case of `CC(=O)OC1CCC2(C)C(CCC3(C)C2CCC2C4C5OC(=O)C4(CCC5(C)C)CCC23C)C1(C)C` (stereo unspecified), the growth inhibition is reported as -5.2% (inactive).
In the case of `CCOC(CN(C)C)OCC`, the growth inhibition is reported as -18.2% (inactive).
With `NS(=O)(=O)c1ccc(N2C(=O)C3C(C2=O)C2(Cl)C(Cl)=C(Cl)C3(Cl)C2(Cl)Cl)cc1` (stereo unspecified) the growth inhibition was 15.1% (inactive).
With `Nc1nc(N)c(N=Nc2ccc(S(=O)(=O)O)cc2)c(N)n1` the growth inhibition was -21.1% (inactive).
In the case of `CC(=O)N(C)C`, the growth inhibition is reported as 6% (inactive).
For `N#CCCOCC(OCCC#N)C(OCCC#N)C(OCCC#N)C(COCCC#N)OCCC#N` (stereo unspecified), the growth inhibition was 6.15% (inactive).
In the case of `O=S(=O)(O)C(O)c1ccccc1` (stereo unspecified), the growth inhibition is reported as -10.9% (inactive).
In the case of `O=C(Nc1ccc2c(c1)Cc1cccc(F)c1-2)C(F)(F)F`, the growth inhibition is reported as -1.5% (inactive).
In the case of `COc1ccc(Br)cc1C1SCC(=O)N1c1nncs1` (stereo unspecified), the growth inhibition is reported as 11.2% (inactive).
In the case of `CCOC(=O)c1ccc(-c2ccccc2)cc1`, the growth inhibition is reported as -7.25% (inactive).
In the case of `OC(Cc1cccnc1)(c1ccccc1)c1ccccc1`, the growth inhibition is reported as -21.5% (inactive).
In the case of `CC(CCC(=O)O)[C@H]1CCC2[C@@H]3CC[C@@H]4CC(O)CC[C@]4(C)C3CC[C@@]21C` (stereo partly specified), the growth inhibition is reported as -0.1% (inactive).
For `O=C(NO)c1ccccc1O`, the growth inhibition was 4.2% (inactive).
With `CC(C)NC(=O)N(C(=O)C(F)(F)F)C(C)C` the growth inhibition was -41% (inactive).
In the case of `CCN(CC)CCN(CCN(CC)CC)c1c(OC)cccc1OC`, the growth inhibition is reported as -14.4% (inactive).
With `Cc1cc(C)c(C)c(C(=O)OC(C)C)c1C` the growth inhibition was 15.4% (inactive).
With `CCOC(=N)Cc1ccccc1` the growth inhibition was -10.8% (inactive).
For `Cc1cc(C)c(N(C)C(=O)CCC(=O)O)c(Br)c1`, the growth inhibition was 0.05% (inactive).
With `COc1ccc(NC(=S)NN)cc1` the growth inhibition was -6% (inactive).
With `NNC(=O)C1CCC(=O)N1S(=O)(=O)c1ccccc1` (stereo unspecified) the growth inhibition was 8.95% (inactive).
In the case of `COc1cc(C2c3cc4c(cc3OC(NNC(N)=S)C2C)OCO4)cc(OC)c1OC` (stereo unspecified), the growth inhibition is reported as -0.2% (inactive).

Experiment: NCI Yeast Anticancer Drug Screen. Data for the bub3 strain (AID 167)
Conditions: S. cerevisiae bub3 mutant strain, at 50.0 µM, hits give high values
Summary of the method: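 Compounds were applied to a genetically altered yeast strain carrying a cell-cycle control defect. Growth inhibition was scored against vehicle-treated controls.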
In the case of `CCOC(=O)NC(C)=O`, the growth inhibition is reported as -19.3% (inactive).
With `Cc1n[nH]c(=S)n1NC=O` the growth inhibition was -4.95% (inactive).
For `CCCC(C)C(=O)O` (stereo unspecified), the growth inhibition was 28.8% (inactive).
In the case of `CCCCCCCCCCCCCCCCCCNC1=C(C)C(=O)C(NCCCCCCCCCCCCCCCCCC)=C(OCC)C1=O`, the growth inhibition is reported as -1.2% (inactive).
With `COc1cc(O)c(C(=O)CC(C)=O)c(OC)c1` the growth inhibition was 10.9% (inactive).
With `Cc1ccc(C(=O)c2c[nH]c(=O)[nH]c2=O)cc1` the growth inhibition was -3.05% (inactive).
With `CC(=O)c1cc2c(Br)cccc2oc1=O` the growth inhibition was -42.9% (inactive).
For `CC1N=C(c2ccccc2)SC1C` (stereo unspecified), the growth inhibition was -11% (inactive).
For `C/C(=N\N=C(\Cc1ccccc1)c1ccccc1)c1ccccc1`, the growth inhibition was -1.65% (inactive).
In the case of `CC(C)CC(NC(=O)C(CCC(=O)O)NC(=O)CNC(=O)CNC(=O)C(CO)NC(=O)C(CC(C)C)NC(=O)C(NC(=O)C(CO)NC(=O)C(C)NC(=O)C(CCCNC(=N)N)NC(=O)C(C)NC(=O)CN)C(C)C)C(=O)NC(CC(=O)O)C(=O)NC(CCCNC(=N)N)C(=O)NC(Cc1c[nH]c2ccccc12)C(=O)NC(Cc1ccc(O)cc1)C(N)=O` (stereo unspecified) (H-GARASVLSGGELDRWY-NH2; configuration not given here), the growth inhibition is reported as -5.85% (inactive).
For `COc1ccc(C(C)=O)cc1CCCOC(C)=O`, the growth inhibition was 9% (inactive).
With `COCc1ccc(C(C)(C)CC(C)(C)C)cc1` the growth inhibition was -0.45% (inactive).
In the case of `CSc1nc(NN)c([N+](=O)[O-])c(SC)n1`, the growth inhibition is reported as -14.5% (inactive).
For `O=c1oc2c(ccc3ccccc32)c(O)c1-c1cccc2ccccc12`, the growth inhibition was 97.7% (active).
In the case of `CCOC1=C/C(=N\NC(N)=O)CCC1`, the growth inhibition is reported as 3.95% (inactive).
In the case of `CCSc1cccc(C(=O)O)c1`, the growth inhibition is reported as -22.9% (inactive).
For `NC(=O)N/N=C1\CCCC(OC(=O)c2ccccc2)CC1` (stereo unspecified), the growth inhibition was -1.5% (inactive).
In the case of `CS(=O)(=O)OC1COCOC1C1OCOCC1OS(C)(=O)=O` (stereo unspecified), the growth inhibition is reported as -6% (inactive).
With `CCCCCCCCCCCCCCCC/C(C(=O)OC)=C(/O)C(=O)OCC` the growth inhibition was -1.2% (inactive).
With `CC(=O)OC1CCC2(C)C(CCC3(C)C2CCC2C4C5OC(=O)C4(CCC5(C)C)CCC23C)C1(C)C` (stereo unspecified) the growth inhibition was -33% (inactive).
In the case of `CCOC(CN(C)C)OCC`, the growth inhibition is reported as -5.8% (inactive).
For `NS(=O)(=O)c1ccc(N2C(=O)C3C(C2=O)C2(Cl)C(Cl)=C(Cl)C3(Cl)C2(Cl)Cl)cc1` (stereo unspecified), the growth inhibition was -4.7% (inactive).
In the case of `Nc1nc(N)c(N=Nc2ccc(S(=O)(=O)O)cc2)c(N)n1`, the growth inhibition is reported as 2% (inactive).
In the case of `CC(=O)N(C)C`, the growth inhibition is reported as -2.3% (inactive).
For `N#CCCOCC(OCCC#N)C(OCCC#N)C(OCCC#N)C(COCCC#N)OCCC#N` (stereo unspecified), the growth inhibition was 6.8% (inactive).
In the case of `O=S(=O)(O)C(O)c1ccccc1` (stereo unspecified), the growth inhibition is reported as -15.1% (inactive).
For `O=C(Nc1ccc2c(c1)Cc1cccc(F)c1-2)C(F)(F)F`, the growth inhibition was 36.7% (inactive).
For `COc1ccc(Br)cc1C1SCC(=O)N1c1nncs1` (stereo unspecified), the growth inhibition was 16.4% (inactive).
For `CCOC(=O)c1ccc(-c2ccccc2)cc1`, the growth inhibition was -12.2% (inactive).
For `OC(Cc1cccnc1)(c1ccccc1)c1ccccc1`, the growth inhibition was -13.9% (inactive).
In the case of `CC(CCC(=O)O)[C@H]1CCC2[C@@H]3CC[C@@H]4CC(O)CC[C@]4(C)C3CC[C@@]21C` (stereo partly specified), the growth inhibition is reported as -16.1% (inactive).
In the case of `O=C(NO)c1ccccc1O`, the growth inhibition is reported as 8% (inactive).
For `CC(C)NC(=O)N(C(=O)C(F)(F)F)C(C)C`, the growth inhibition was 2.1% (inactive).
In the case of `CCN(CC)CCN(CCN(CC)CC)c1c(OC)cccc1OC`, the growth inhibition is reported as 9.15% (inactive).
With `Cc1cc(C)c(C)c(C(=O)OC(C)C)c1C` the growth inhibition was -3.85% (inactive).
For `CCOC(=N)Cc1ccccc1`, the growth inhibition was 23.4% (inactive).
In the case of `Cc1cc(C)c(N(C)C(=O)CCC(=O)O)c(Br)c1`, the growth inhibition is reported as 9% (inactive).
With `COc1ccc(NC(=S)NN)cc1` the growth inhibition was 13.9% (inactive).
In the case of `NNC(=O)C1CCC(=O)N1S(=O)(=O)c1ccccc1` (stereo unspecified), the growth inhibition is reported as -2.25% (inactive).
For `COc1cc(C2c3cc4c(cc3OC(NNC(N)=S)C2C)OCO4)cc(OC)c1OC` (stereo unspecified), the growth inhibition was 6.95% (inactive).
